Hits are enriched below; roughly 1.2% of the tested compounds scored in any of these assays.
TSG101-PTAP inh: blocks PTAP/TSG101 interaction to inhibit HIV-1 budding. Q99816. Fluorescence polarization, FITC-PTAP peptide / Tsg101 binding. Potency, µM (titrated, usually from 115 µM), actives largely listed as inhibitors. 340,000 tested, under 10 active. AID 493005; active = well fitted inhibition curve with a large enough effect in the main read-out, with a control signal flat, not every such curve was filed as active; inconclusive = small, poorly fitted or top-dose-only effect, or effect the other way, or a change in a side signal; inactive = no such curve, though single readings can be large or run the other way
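Compounds were pin-transferred onto Tsg101 binding domain (10 uM final) in HEPES pH 7.5 buffer, then FITC-PTAP peptide was added at 50 nM final. After 20 min at RT, polarization reported peptide displacement across a qHTS concentration series.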
KCNH2 3.1 inh: KCNH2 3.1 (human) potassium channel inhibition; activity change, % (tested at about 1.8 µM); hit rate 0.95% among 340,000; U2OS KCNH2 3.1, thallium flux FluxOr; stronger effect = lower value;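 active = maximum activity change below -70%; inconclusive = maximum activity change from -70% to -50%; inactive = maximum activity change above -50%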;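 note: thallium influx rate constant from kinetic fluorescence after stimulation buffer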
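FluxOr-based Tl+ influx in U2OS cells transduced with KCNH2 3.1 virus; rate constants normalized to DMSO controls.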
hERG WT inh: KCNH2 (human, wildtype) channel inhibition | Q12809 | U2OS, BacMam KCNH2, thallium flux FluxOr; stronger effect = lower value | activity change, % at 1.84 µM | hit rate 0.37% among 340,000;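 active = maximum activity change below -70%; inconclusive = maximum activity change between -70% and -50%; inactive = maximum activity change above -50%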
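U2OS cells were transduced with wild-type KCNH2 virus (2.03 x 10^8 / mL) for 4 h at room temperature, then cultured overnight at 37 C. Thallium flux was read with FluxOr dye. Rate constants were normalized to DMSO controls.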
Tb PFK inh: inhibitors of T. brucei phosphofructokinase | O15648 | T. brucei PFK, ADP-Glo luminescence | Potency, µM (titrated, usually from 57.5 µM), actives largely listed as inhibitors | hit rate 0.17% among 330,000 | AID 485367; active = well fitted inhibition curve with a large enough effect; inconclusive = small, poorly fitted or top-dose-only effect, or effect the other way; note: nearly all actives have a fitted effect of over 60% in size
Target sequence (O15648 whole entry, looked up): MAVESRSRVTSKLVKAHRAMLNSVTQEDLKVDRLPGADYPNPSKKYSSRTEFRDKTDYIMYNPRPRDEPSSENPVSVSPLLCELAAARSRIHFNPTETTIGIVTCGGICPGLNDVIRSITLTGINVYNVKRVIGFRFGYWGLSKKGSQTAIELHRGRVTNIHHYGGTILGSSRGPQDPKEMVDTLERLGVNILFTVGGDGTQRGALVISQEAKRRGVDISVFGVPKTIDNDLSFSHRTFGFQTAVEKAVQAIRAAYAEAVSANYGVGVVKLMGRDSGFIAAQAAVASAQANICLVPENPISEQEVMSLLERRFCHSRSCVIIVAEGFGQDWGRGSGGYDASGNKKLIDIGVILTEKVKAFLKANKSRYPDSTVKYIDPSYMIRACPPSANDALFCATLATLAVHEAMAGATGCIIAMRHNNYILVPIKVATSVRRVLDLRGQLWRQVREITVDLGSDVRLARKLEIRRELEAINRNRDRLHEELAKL
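1.25 nM PFK with 0.5 mM F6P and 0.1 mM ATP in 0.1 M TEA pH 8.0, 5 mM MgCl2, incubated 45 min at room temperature; ADP measured by ADP-Glo luminescence; compounds titrated up to 57 uM.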
Each line names hits and unclear results; the compound was inactive in the other large screens.

COc1ccc(CCN(C)c2ncnc3sccc23)cc1OC	hERG WT inh -84.3
O=C(O)c1ccn(CSc2cc(Cl)ccc2Cl)n1	none
CCN1CCN(c2nc(C)nc3c2sc(=S)n3C)CC1	Tb PFK inh 19µM
CN(C)S(=O)(=O)c1ccc(C(=O)N2CC(=O)Nc3ccc(F)cc3C2c2ccc(F)cc2)cc1 (stereo not drawn)	none
Nc1nonc1-n1nnc(C(=O)N/N=C/c2ccccc2F)c1-c1cccs1	none
CC1CC[C@@]2(OC1)O[C@H]1CC3[C@@H]4C[C@@H](O)[C@@]5(O)C[C@@H](O)[C@H](O)C[C@]5(C)[C@H]4CC[C@]3(C)[C@H]1[C@@H]2C (stereo partly drawn)	hERG WT inh -92
COc1ccc(C(=O)CN2C3=NCCCN3c3ccccc32)cc1OC	none
Cn1c(N)c(C(=O)COC(=O)c2ccccc2C(=O)c2ccccc2)c(=O)n(C)c1=O	none
CCCN1CCC(=O)N([C@H](COc2ccccc2)c2ccccc2)CC1	KCNH2 3.1 inh -95
COCC(=O)OCC(=O)N1N=C(c2ccc(Cl)cc2)CC1c1ccco1 (stereo not drawn)	none
CCCCN(C(=O)c1ccc(S(=O)(=O)N2CCCCC2)cc1)C1CCS(=O)(=O)C1 (stereo not drawn)	none
Cn1cc(CN2CCC(n3nccc3NC(=O)c3ccccc3Cl)CC2)c2ccccc21	hERG WT inh -79
O=C(c1ccccc1Cl)N(Cc1ccc(Br)cc1)N1C(=O)CCCC1=O	none
CCC1NC(=O)c2cccnc2-n2c1nc1ccc(OC)cc1c2=O (stereo not drawn)	none (no result: TSG101-PTAP inh, Tb PFK inh)
O=C(O/N=C\c1ccc(N2CCCCC2)c([N+](=O)[O-])c1)c1c(F)cccc1F	KCNH2 3.1 inh inconclusive
CCc1ccc(CN2CCC(n3nccc3NC(=O)c3ccccc3Cl)CC2)cc1	KCNH2 3.1 inh -103, hERG WT inh -97
O=C(CN(c1ccccc1Cl)S(=O)(=O)c1ccccc1)NCc1ccccc1	none
O=C(CN1CCCCCC1)Nc1ccc(F)c(F)c1	none
Cc1ccc(-n2c(SCC(=O)Nc3ccc4c(c3)OCO4)nnc2-c2cccs2)cc1	KCNH2 3.1 inh inconclusive, hERG WT inh -154, Tb PFK inh inconclusive
CCOc1ccc(CN2CCN(Cc3cccn3-c3ncccn3)CC2CCO)cc1 (stereo not drawn)	KCNH2 3.1 inh -111, hERG WT inh inconclusive
Cc1ccccc1CSCCNS(C)(=O)=O	KCNH2 3.1 inh -79
Cc1ccc(S(=O)(=O)n2c(C)nc3cc(C)ccc32)cc1	none
CCOC(=O)C1(CCOc2ccccc2)CCN(Cc2ccc(OCCO)cc2)CC1	KCNH2 3.1 inh -110, hERG WT inh -77
NC(=O)c1ccc(NC(=O)COC(=O)C2CCN(S(=O)(=O)c3cccs3)CC2)cc1	none
COc1ccc(CNc2nc(-c3cccnc3)nn2S(C)(=O)=O)cc1	KCNH2 3.1 inh -75.6
Cc1ccnc(NC(=O)CNC(=O)c2ccccc2Br)c1	hERG WT inh -71
COCCN(C/C=C/c1ccccc1)C/C=C/c1ccccc1	KCNH2 3.1 inh -78.6
COc1ccccc1CNC(=O)Cn1nnnc1CN(C)C(C)C	none
O=C(c1ccc(Cl)cc1)C1CCCN(Cc2cnn(-c3ccccc3)c2)C1 (stereo not drawn)	KCNH2 3.1 inh -87.5, hERG WT inh -78.2
c1ccc(-c2nc3ccccn3c2NCc2ccc3c(c2)OCO3)cc1	none
O=C(COC(=O)C1CCN(c2ccc(C(F)(F)F)cn2)CC1)c1ccc(F)cc1	KCNH2 3.1 inh -78.5
Cc1cn2c(-c3cccnc3)nnc2s1	KCNH2 3.1 inh -76.5
Cc1cccc(C)c1OCC(O)CN1CCc2ccccc2C1 (stereo not drawn)	none (no result: Tb PFK inh)
O=C(Nc1cccnc1)c1ccc(COc2cc(Cl)ccc2Cl)o1	hERG WT inh -103.6
COc1ccc(C(=O)COC(=O)c2sccc2C)cc1OC	none
CN(/N=C/c1cc([N+](=O)[O-])ccc1O)c1ccccc1	none
O=C(NCCC1=CCCCC1)C1CCN(S(=O)(=O)N2CCOCC2)CC1	KCNH2 3.1 inh -71
CC1CCN(CCCCOc2ccc(C(C)(C)C)cc2)CC1	KCNH2 3.1 inh -75
Cc1nc(N2CCCCC2)c2sc(=S)n(C)c2n1	none
O=C(CCCN1CCN(c2ccccc2)CC1)c1ccc(F)cc1	none (no result: TSG101-PTAP inh, Tb PFK inh)
CCOc1ccc(/C=N/NC(=O)c2csc(C)c2C)c(OCC)c1	KCNH2 3.1 inh -81
